# Laboratory results reported in PubChem BioAssay (NCATS).
# Inconclusive results are not listed. Activity calls are given as the source filed them. Calls follow the shape of the dose curve; as a rule, active = well fitted inhibition curve with a large enough effect; inconclusive = small, poorly fitted or top-dose-only effect; inactive = no such curve, though single readings can be large or run the other way.
# Target: Rap guanine nucleotide exchange factor 4 (Homo sapiens) (UniProt Q8WZA2)
# Assay: Confirmatory qHTS for antagonist of cAMP-regulated guanine nucleotide exchange factor 4 (EPAC2) (AID 1645885); also: nearly all actives have a fitted effect of over 25% in size; as to activity change, negative = inhibition: % is scaled to controls: 0 for no effect and ±100 for the full control effect
# Settings: EPAC2 Rap1B-BODIPY-GDP exchange fluorescence, biochemical; series mostly up to 12.7 µM; activity change, negative = inhibition: at the top concentration
# Chain of Rap guanine nucleotide exchange factor 4 (Homo sapiens) (Q8WZA2 whole entry, looked up): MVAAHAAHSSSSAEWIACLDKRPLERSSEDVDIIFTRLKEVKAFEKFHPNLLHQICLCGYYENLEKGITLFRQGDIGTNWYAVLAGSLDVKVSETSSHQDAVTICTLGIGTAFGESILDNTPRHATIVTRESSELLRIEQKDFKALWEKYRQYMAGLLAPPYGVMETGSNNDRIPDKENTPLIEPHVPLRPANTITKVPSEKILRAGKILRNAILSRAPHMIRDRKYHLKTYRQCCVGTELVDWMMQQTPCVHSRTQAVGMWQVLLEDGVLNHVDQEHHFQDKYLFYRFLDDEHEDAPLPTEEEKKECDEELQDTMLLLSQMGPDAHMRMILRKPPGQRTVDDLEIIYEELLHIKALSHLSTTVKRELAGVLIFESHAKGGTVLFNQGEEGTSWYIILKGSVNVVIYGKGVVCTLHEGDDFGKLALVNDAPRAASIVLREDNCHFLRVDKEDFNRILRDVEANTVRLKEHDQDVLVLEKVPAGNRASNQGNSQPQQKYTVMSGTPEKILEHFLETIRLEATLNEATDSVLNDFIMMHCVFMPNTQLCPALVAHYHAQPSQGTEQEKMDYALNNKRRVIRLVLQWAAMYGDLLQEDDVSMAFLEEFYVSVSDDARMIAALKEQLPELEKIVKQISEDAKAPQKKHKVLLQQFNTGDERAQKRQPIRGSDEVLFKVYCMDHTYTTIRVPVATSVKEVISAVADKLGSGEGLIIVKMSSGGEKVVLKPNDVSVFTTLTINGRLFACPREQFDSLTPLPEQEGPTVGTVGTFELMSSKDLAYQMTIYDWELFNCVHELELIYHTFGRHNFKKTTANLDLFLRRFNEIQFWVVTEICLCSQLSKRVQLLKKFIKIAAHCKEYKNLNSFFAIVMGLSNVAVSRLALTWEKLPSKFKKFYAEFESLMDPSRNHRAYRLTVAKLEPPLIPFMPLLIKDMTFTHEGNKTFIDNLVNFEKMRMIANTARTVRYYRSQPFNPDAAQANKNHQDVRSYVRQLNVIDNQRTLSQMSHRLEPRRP
Compound,outcome,"activity change, negative = inhibition"
CCCCn1c(COc2cccc(OC)c2)nc2ccccc21,inactive [at 12.7 µM],–
CCOC(=O)c1ccc(NC(=O)CC2Nc3cccc4cccc(c34)NC2=O)cc1 (stereo not drawn),–,7.57% (inactive)
COc1ccc(Cl)cc1NC(=O)c1c(NCc2ccc(C)o2)sc2c1CCCCC2,–,67.4% (inactive)
COc1cc(OC)c(NC(=O)CN(C)S(=O)(=O)c2ccc(-c3ccc(=O)[nH]n3)s2)cc1Cl,–,58.6% [at 114 µM] (inactive)
COc1ccc(C(=O)CSc2nnc(-c3ccco3)c(-c3ccco3)n2)cc1,–,23% [at 114 µM] (inactive)
Cc1ccc(SC/C(O)=C(\C#N)c2nc3ccccc3s2)cc1,inactive,–
Cc1ccc(C)c(-c2ccc(=O)n(Cc3c(F)cccc3Cl)n2)c1,–,-4.43% [at 114 µM] (inactive)
C/C=C/COC(=O)c1[nH]c2c(c1C)C(=O)CC(c1ccco1)C2 (stereo not drawn),–,-1.58% [at 114 µM] (inactive)

# Target: Rap guanine nucleotide exchange factor 3 (Homo sapiens) (UniProt O95398)
# Sequence (O95398 whole entry, looked up): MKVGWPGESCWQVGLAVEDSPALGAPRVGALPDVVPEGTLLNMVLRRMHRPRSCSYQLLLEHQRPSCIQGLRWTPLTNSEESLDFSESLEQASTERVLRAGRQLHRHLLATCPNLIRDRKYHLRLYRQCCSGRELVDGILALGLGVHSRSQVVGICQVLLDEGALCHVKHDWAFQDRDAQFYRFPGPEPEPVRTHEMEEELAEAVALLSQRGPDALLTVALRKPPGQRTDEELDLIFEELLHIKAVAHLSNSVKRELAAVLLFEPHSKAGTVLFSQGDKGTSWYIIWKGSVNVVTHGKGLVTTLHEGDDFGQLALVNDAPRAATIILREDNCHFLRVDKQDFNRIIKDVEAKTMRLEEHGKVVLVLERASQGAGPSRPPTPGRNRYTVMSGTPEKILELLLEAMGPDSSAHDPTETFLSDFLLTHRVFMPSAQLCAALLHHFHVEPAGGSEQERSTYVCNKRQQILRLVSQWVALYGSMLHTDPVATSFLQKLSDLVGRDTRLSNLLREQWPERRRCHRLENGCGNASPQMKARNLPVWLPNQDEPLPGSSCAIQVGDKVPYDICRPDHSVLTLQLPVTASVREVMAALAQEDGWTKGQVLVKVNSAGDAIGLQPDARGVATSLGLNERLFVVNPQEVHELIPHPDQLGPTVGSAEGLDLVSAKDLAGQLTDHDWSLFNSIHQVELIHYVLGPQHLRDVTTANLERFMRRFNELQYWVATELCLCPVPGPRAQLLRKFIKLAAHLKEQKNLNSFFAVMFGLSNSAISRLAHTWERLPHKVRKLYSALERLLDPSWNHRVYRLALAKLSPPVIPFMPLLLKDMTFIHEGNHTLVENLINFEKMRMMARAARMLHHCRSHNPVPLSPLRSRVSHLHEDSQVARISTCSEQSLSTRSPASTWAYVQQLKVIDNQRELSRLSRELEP
# Assay: Counterscreen qHTS for antagonist of cAMP-regulated guanine nucleotide exchange factor 3 (EPAC1) (AID 1645888);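 also: fluorescence loss as bound BODIPY-GDP is released from Rap1B; % of control where 0% means no effect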
# Settings: Rap1B-BODIPY-GDP nucleotide exchange, fluorescence; series mostly up to 154 µM; activity change, negative = inhibition: at the top concentration
# Procedure, shortened: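 Measured: fluorescence of BODIPY-GDP bound to Rap1B, which falls as exchange proceeds. Conditions include 50 uM competing GDP, 5 and 30 min reads, and a later cAMP challenge for antagonist detection.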
row,Compound,"activity change, negative = inhibition"
1,Cc1ccc(Nc2nnc(-c3ccc(C)c(S(N)(=O)=O)c3)c3ccccc23)cc1,23.2% (inactive)
2,C=CS(=O)(=O)N(Cc1ccccc1Br)[C@H](CO)CC(C)C,-13.6% [at 30.8 µM] (inactive)
3,CCN(C(=O)Cn1c(C(=O)OC)cc2sccc21)c1cccc(C)c1,-2.45% (inactive)
4,Cc1ccc(-c2cc(C(=O)Nc3ccc(S(=O)(=O)Nc4onc(C)c4C)cc3)c3ccccc3n2)cc1,1.26% [at 30.8 µM] (inactive)
5,O=C(Nc1cccc(S(=O)(=O)NC2=NCCCCC2)c1)c1cc(-c2ccc(Cl)cc2)nc2ccccc12,-9.07% (inactive)
6,CCc1ccccc1OCC(=O)NCC1COc2ccccc2O1 (stereo not drawn),-29.9% (inactive)
7,O=C1N(Cc2ccccc2)c2ccccc2C1(O)c1c[nH]c2ccccc12 (stereo not drawn),-12.5% (inactive)
8,Cc1[nH]n(-c2ccccc2)c(=O)c1C=Nc1ccc(S(=O)(=O)N=C(N)N)cc1,-36.4% (inactive)
9,CCN1CCc2c(sc(NC(=O)c3cc4ccccc4cc3OC)c2C(N)=O)C1,-3.83% [at 30.8 µM] (inactive)
10,COc1cccc(C(=O)Nc2cccc(C(=O)OCc3cc(=O)n4c(C)csc4n3)c2)c1,-7.28% (inactive)
11,CCc1nc2c(OCC3CCCCC3)cccn2c1N(C)C(=O)c1ccc(C)cc1,-24.8% (inactive)
12,Fc1ccccc1C1CC(c2ccco2)=Nc2ccccc2S1 (stereo not drawn),-3.18% [at 30.8 µM] (inactive)
13,O=c1[nH][nH]c(-c2ccccc2O)c1C(C[N+](=O)[O-])c1ccc(Br)cc1 (stereo not drawn),6.76% (inactive)
14,O=C(CSc1nc(-c2ccccc2)nc2c1Cc1ccccc1O2)Nc1ccc(C(=O)O)cc1,8.7% (inactive)
15,CCOC(=O)c1ccc(NC(=O)c2c(NCc3cccs3)sc3c2CCCCC3)cc1,20.5% (inactive)
16,O=C(NC1(O)C(=O)c2ccccc2C1=O)c1ccc(C(F)(F)F)cc1,5.04% (inactive)
17,COC(=O)CC1(C(=O)OC)Oc2ccc(Br)cc2C(=O)N1c1cccc(Cl)c1Cl (stereo not drawn),-16.1% (inactive)
18,O=C(Nc1nc(-c2ccco2)c(-c2ccco2)s1)c1ccco1,0.168% [at 30.8 µM] (inactive)
19,CCc1ccc2c(c1)NC(=O)C2(C)Cc1ccc(Cl)s1 (stereo not drawn),-21.9% [at 30.8 µM] (inactive)
20,Oc1cccc(C=Nc2cccc3ccccc23)c1O,8.98% (inactive)

row,Compound,"activity change, negative = inhibition"
1,O=C1C(=O)c2cccnc2-c2ncccc21,4.1% (inactive)
2,COc1ccc(C(CC(=O)c2ccc(C)cc2)C(C#N)C#N)cc1OC (stereo not drawn),-5.84% (inactive)
3,Cc1ccc(O)c(-c2n[nH]c3c2C(c2ccc(F)cc2)N(Cc2ccco2)C3=O)c1 (stereo not drawn),-21.5% (inactive)
4,COc1cc(-c2cc(OC)c3c(C)oc(C)c3c(=O)c2)ccc1OC(=O)c1ccccc1F,-5.61% (inactive)
5,CCOC(=O)c1ccc2ncc(C(=O)OCC)c(Nc3ccc(C)c(Br)c3)c2c1,-28.8% (inactive)
6,COc1ccc(CN(C(=O)c2cccs2)c2nccs2)cc1OC,8.05% (inactive)
7,CCCC1=C/C(=C/c2ccc(-c3ccccc3OC)o2)C(=O)O1,-9.78% [at 30.8 µM] (inactive)
8,Cc1ccc(-n2c(CCC(=O)O)ccc2-c2cccs2)cc1Cl,39.6% (inactive)
9,Cc1cc(SCC(=O)N/N=C/c2ccc(O)c(O)c2)nc2ccccc12,-2.02% [at 30.8 µM] (inactive)
10,COc1ccccc1N1CSC2=C(C#N)C(c3ccc(SC)cc3)CC(=O)N2C1 (stereo not drawn),-2.77% [at 30.8 µM] (inactive)
11,CC(C)Cc1ccc(CN2C(C(C)C)C(=O)N(Cc3cn(CCC4OCCO4)nn3)CCS2(=O)=O)cc1 (stereo not drawn),-13.5% [at 30.8 µM] (inactive)
12,Cc1cccc(-c2nc3c(cnn3-c3ccccc3)c(=O)n2-c2cccc(Cl)c2)c1,19% (inactive)
13,CCCCn1c(COc2cccc(OC)c2)nc2ccccc21,0.194% (inactive)
14,CCOC(=O)c1ccc(NC(=O)CC2Nc3cccc4cccc(c34)NC2=O)cc1 (stereo not drawn),6.84% (inactive)
15,COc1ccc(Cl)cc1NC(=O)c1c(NCc2ccc(C)o2)sc2c1CCCCC2,16.3% (inactive)
16,COc1cc(OC)c(NC(=O)CN(C)S(=O)(=O)c2ccc(-c3ccc(=O)[nH]n3)s2)cc1Cl,48.9% (inactive)
17,COc1ccc(C(=O)CSc2nnc(-c3ccco3)c(-c3ccco3)n2)cc1,-5.54% (inactive)
18,Cc1ccc(SC/C(O)=C(\C#N)c2nc3ccccc3s2)cc1,22.4% (inactive)
19,Cc1ccc(C)c(-c2ccc(=O)n(Cc3c(F)cccc3Cl)n2)c1,-12.4% (inactive)
20,C/C=C/COC(=O)c1[nH]c2c(c1C)C(=O)CC(c1ccco1)C2 (stereo not drawn),-0.755% (inactive)
